HEK293 viab = reduces viability of HEK-293 SNCA reporter cells. AID 1671193. hit rate 0.12% among 150,000. Potency, µM (top dose mostly 57.1 µM), for the others: at the highest dose activity change, negative = cytotoxicity, most hits filed as cytotoxic. HEK-293-SNCA-luc viability, GF-AFC fluorescence, 24 h;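 further: potency means the concentration at half of the fitted maximal effect; 0% = DMSO-treated cells and -100% = medium-only wells without cells; nearly all actives have a fitted effect of over 30% in size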
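HEK-293-SNCA-luc cells (1500/well) plated 24 h, then exposed 24 h to a dilution series; GF-AFC added 30 min at 37C, fluorescence 405/540 nm; normalised to medium-only and DMSO wells, Hill fit.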
IP6K1 inh = blocks human inositol hexakisphosphate kinase 1 | Q92551 | IP6K1 kinase, ADP-Glo luminescence, 2 h; hits give low values | activity change, % (series mostly up to about 58 µM) | hit rate 0.81% among 140,000 | AID 1645851; in the data active means activity change below about -25%; further: on the % scale 0 is the no-effect control and ±100 the full control effect
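ADP-Glo luminescence measures ADP made by human IP6K1 during a 2 h RT reaction with ATP/IP6 (mix at 1.3 mM/130 uM); top library doses 57.5 and 19.1 uM final.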
SNCA expr inhib = SNCA gene expression inhibition; HEK-293 SNCA-luciferase knock-in, luminescence, 24 h; Potency, µM (top dose mostly 57.2 µM), without a hit: at the highest dose activity change, negative = inhibition, actives largely listed as inhibitors; hit rate 0.17% among 140,000; AID 1671194;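 further: potency means the concentration at half of the fitted maximal effect; plate controls were DMSO cells for no effect and cell-free wells for full effect; nearly all actives have a fitted effect of over 45% in size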
KDM5B inhibitor = KDM5B demethylase inhibition; Q9UGL1; KDM5B demethylase, FDH-coupled NADH fluorescence (FDH is formaldehyde dehydrogenase); Potency, µM (top dose mostly 57.7 µM), most hits filed as inhibitors; hit rate 2.6% among 220,000; AID 1347165; further: potency means the concentration at half of the fitted maximal effect; 0% is about no effect; nearly all actives have a fitted effect of over 70% in size
Target sequence (Q9UGL1 whole entry, looked up): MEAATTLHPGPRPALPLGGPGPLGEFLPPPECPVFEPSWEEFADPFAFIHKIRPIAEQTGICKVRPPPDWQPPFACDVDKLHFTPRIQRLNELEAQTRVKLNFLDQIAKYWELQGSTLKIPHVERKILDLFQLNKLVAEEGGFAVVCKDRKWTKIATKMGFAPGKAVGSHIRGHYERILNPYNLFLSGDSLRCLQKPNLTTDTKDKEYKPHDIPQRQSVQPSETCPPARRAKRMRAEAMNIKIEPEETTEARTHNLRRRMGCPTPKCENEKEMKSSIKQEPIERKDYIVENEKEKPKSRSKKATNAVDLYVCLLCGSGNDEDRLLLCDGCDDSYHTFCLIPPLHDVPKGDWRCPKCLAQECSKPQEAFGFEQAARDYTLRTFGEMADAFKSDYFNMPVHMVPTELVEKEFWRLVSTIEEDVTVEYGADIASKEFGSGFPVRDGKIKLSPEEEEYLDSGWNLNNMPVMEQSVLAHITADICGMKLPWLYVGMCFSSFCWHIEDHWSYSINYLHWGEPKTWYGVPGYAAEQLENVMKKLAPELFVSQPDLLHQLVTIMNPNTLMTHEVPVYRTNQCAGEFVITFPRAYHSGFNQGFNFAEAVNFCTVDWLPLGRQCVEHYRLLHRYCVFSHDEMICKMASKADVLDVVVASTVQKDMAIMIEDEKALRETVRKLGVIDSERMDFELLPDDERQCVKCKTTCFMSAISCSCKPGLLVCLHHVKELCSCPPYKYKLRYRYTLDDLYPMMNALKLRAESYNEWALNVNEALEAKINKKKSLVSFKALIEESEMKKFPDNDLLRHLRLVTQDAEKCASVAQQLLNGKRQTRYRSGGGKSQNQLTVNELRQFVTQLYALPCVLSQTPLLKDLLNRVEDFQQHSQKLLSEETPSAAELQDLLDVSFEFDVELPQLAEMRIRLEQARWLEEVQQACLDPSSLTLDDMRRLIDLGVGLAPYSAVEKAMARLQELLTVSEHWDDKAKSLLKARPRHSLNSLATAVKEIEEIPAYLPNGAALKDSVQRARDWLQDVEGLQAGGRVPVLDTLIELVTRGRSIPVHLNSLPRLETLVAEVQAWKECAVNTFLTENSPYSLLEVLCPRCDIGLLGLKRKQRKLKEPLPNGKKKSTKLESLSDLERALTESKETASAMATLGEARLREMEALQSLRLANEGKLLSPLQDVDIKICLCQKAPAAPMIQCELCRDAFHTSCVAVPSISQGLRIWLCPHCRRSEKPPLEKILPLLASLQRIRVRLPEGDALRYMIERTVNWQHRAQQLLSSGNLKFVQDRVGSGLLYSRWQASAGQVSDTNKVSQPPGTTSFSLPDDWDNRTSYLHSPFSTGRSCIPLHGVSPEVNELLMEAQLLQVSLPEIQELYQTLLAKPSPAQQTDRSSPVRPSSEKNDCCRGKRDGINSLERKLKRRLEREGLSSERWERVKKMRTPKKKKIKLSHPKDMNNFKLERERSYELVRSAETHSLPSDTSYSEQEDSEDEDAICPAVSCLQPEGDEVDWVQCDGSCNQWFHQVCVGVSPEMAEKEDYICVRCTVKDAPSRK
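Compound dilutions met 200 nM (final) KDM5BΔAP for 10 min at room temperature before substrate addition. The substrate mix held 12.5 µM H3K4me3 with cofactors 25 µM α-ketoglutarate and 50 µM Fe²⁺. NADH signal gain over 30 min defined activity.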
IP6K1 inh cnf = human IP6K1 inhibition, confirmatory; recombinant IP6K1 kinase, ADP-Glo luminescence, 2 h; shares compounds with IP6K1 inh; Potency, µM (series often up to 49 µM), for the others: at the top dose activity change, negative = inhibition, hits mostly inhibitors; hit rate 13% among 1,200; AID 1645852; further: potency means the concentration at half of the fitted maximal effect; on the % scale 0 is the no-effect control and ±100 the full control effect; nearly all actives have a fitted effect of over 65% in size
* = called active by the depositor; i = inactive; ? = inconclusive; . = no result shown; [ ] = remark or other dose. Shown are actives, neighbours in structure and some others; about 2.8% of the full set was active somewhere. Unless noted, the call rests on the fitted dose curve; in most records, active means well fitted curve in the direction sought with a large enough effect; inconclusive means small, poorly fitted or top-dose-only effect, or another doubt; inactive means no such curve, though single readings can be large; an effect the other way counts as inactive or inconclusive.

SMILES	HEK293 viab	IP6K1 inh	SNCA expr inhib	KDM5B inhibitor	IP6K1 inh cnf
CC(NC(=O)COc1ccc2c(=O)c(Oc3ccc(F)cc3)coc2c1)c1ccccc1 (stereo unspecified)	.	.	.	i	.
COCCCNc1nc(NCc2cccc(Cl)c2)c2cnn(C)c2n1	-15.5%	-31.7*	-29.2%	i	?
Fc1ccc(-c2ccc3ncc(Nc4ccc5c(c4)OCO5)n3n2)cc1	-24.9%[87.6 µM]	-35.0*	3.4%[87.6 µM]	i	?
CNC(=O)c1ccccc1Nc1cc(Nc2ccc(N3CCOCC3)cc2OC)ncc1C(F)(F)F	-26.2%	-52.9*	.	.	?
CCOc1ccc(CCNC(=O)Cn2c(=O)c(=O)n(C)c3ccccc32)cc1OCC	.	.	.	i	.
COc1ccc(C(=O)Nc2ccc(-c3cc4ccccc4oc3=O)c(C)c2)cc1Br	7.0%	-28.2*	38.4%	?	?
CCOc1ccc(/C=C(\C#N)C(=O)Nc2sc3c(c2C(=O)OC)C(C(=O)OC)CC3)cc1OC (stereo unspecified)	-4.2%	-29.4*	-11.6%	?	2.91µM*
Cc1c(NC(=O)c2ccc([N+](=O)[O-])o2)cccc1-c1nc2ccccc2o1	.	.	.	i	.
Cc1cc(SCc2sc(-c3ccc(C(F)(F)F)cc3)nc2C)ccc1OCC(=O)O	3.6%	-29.2*	34.4%	.	10.3µM*
O=C(NCCc1ccccc1F)c1ccc2nccn2c1	-7.3%[87.6 µM]	-2.5	27.7%[87.6 µM]	.	.
CCCCCNC(=O)c1ccc2c(c1)ncn2-c1cccc(C)c1	-21.5%	-31.4*	1.2%	?	?
CCOC(=O)c1cnc2c(C)cc(C)cc2c1Nc1cccc(C(=O)O)c1	-11.3%	-26.4*	39.8%	i	?
Cc1nn(S(=O)(=O)c2ccc(Cl)cc2)c(C)c1S(=O)(=O)N1CCCCCC1	14.7%	-10.0	-0.8%	?	.
O=C(Nc1ccc(-c2nnc3n2CCCC3)cc1)c1ccc(F)cc1	8.8%	37.3	32.2%	i	.
FC(F)(F)c1ccnc(N2CC[C@H](c3nnc(-c4ccncc4)o3)C2)n1	-1.4%[87.6 µM]	-5.2	-18.0%[87.6 µM]	?	.
CCOC(=O)c1csc(Nc2ccc(Cl)cc2)n1	-11.5%	-26.6*	.	.	?
Cc1ccc(CSc2oc(-c3cccs3)nc2S(=O)(=O)c2ccccc2)cc1	1.8%	-10.1	-23.5%	i	.
O=C(Cn1ncc2ccccc2c1=O)Nc1ncc(Cc2cccc(C(F)(F)F)c2)s1	.	.	.	i	.
COc1cccc(COC2CN(CCc3ccccc3)C(=O)CN(C(=O)c3cc(C)nn3C)C2)c1 (stereo unspecified)	-4.2%	-3.3	33.4%	i	.
COCc1nc(C2CCCN(C(=O)c3ccnn3C)C2)no1 (stereo unspecified)	-8.8%[12.5 µM]	3.9	-5.4%	i	.
O=[S+]([O-])(NCC1CN(Cc2cccc(Cl)c2)CC12CN(c1ccccc1)C2)c1ccccc1 (stereo unspecified)	-14.5%	7.1	?	?	.
CC(C)Nc1ccc2nnc(-c3ccc(F)cn3)n2n1	3.6%[87.6 µM]	-26.4*	-4.8%[87.6 µM]	?	2.9%[92.2 µM]
COc1ccc(CNC(=O)C2CC(=O)N(c3n[nH]c4cccc(F)c34)C2)cc1OC (stereo unspecified)	12.9%	-1.3	4.9%	?	.
Cc1cc(C)cc(NS(=O)(=O)c2ccc3[nH]cc(C(=O)N(C)Cc4ccccc4)c(=O)c3c2)c1	-10.2%	-26.0*	?	?	-1.8%
COc1ccccc1-c1nccc2c(=O)cc(-c3ccccn3)oc12	-15.5%[87.6 µM]	-17.3	?	?	.
COc1cccc(N2C(=O)NC(=NC3CCCCC3)C23CCCN(CC2CCCCC2)C3)c1 (stereo unspecified)	?	-25.6*	?	?	?
CCOC(=O)C1CCN(C(=O)Cn2nc(C)n3c(cc4cc(C)ccc43)c2=O)CC1	-8.9%	-35.4*	-18.4%	?	-25.0%
CCOCCOC1CCN(C(=O)NCc2ccc(OC)cc2)CC1	1.4%[12.5 µM]	5.5	6.8%	i	.
O=C1CCN(C(=O)CCC2CCCC2)CCCC(c2nc(-c3cccnc3)no2)CCN1 (stereo unspecified)	-1.0%	5.2	7.1%	i	.
COc1ccc(CNC(=O)c2cc(-c3ccc(F)cc3)nc3c2cnn3C)cc1	.	-11.4	.	.	.

High-throughput results (PubChem BioAssay)
